Here are results for 42 sequences from publication PMC7819943, “Rice protein-binding microarrays: a tool to detect cis-acting elements near promoter regions in rice”.

Over roughly 39,000 sequences, “fluorescence intensity (a.u.)” has its median near 4,300; the highest 2% begin near 39,000. For the sample, the highest values were picked, then their nearest neighbours and some sequences at random.

This assay concerns the target T1, OsSMF1 (Oryza sativa, UniProt Q6ZLB0 1-436).
T1 sequence: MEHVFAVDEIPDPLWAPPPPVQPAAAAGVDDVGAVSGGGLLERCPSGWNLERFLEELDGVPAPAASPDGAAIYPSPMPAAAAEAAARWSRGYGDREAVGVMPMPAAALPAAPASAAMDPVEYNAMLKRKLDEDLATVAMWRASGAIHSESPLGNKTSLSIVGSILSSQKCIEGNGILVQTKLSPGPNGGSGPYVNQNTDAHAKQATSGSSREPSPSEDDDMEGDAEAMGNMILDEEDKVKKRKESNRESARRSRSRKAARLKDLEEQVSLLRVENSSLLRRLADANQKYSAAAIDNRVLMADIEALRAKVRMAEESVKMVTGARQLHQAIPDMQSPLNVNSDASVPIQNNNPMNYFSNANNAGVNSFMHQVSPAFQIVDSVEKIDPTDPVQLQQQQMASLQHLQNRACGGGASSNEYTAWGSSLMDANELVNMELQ
Description: protein-binding microarray (RPBM); PBS, 2% BSA, 51.3 ng/ul salmon testes DNA, 50 uM zinc acetate, 200 nM TF, 25 C, 1 h; high values mean tight binding. To be noted: protein: recombinant; tags: N-terminal polyhistidine and DsRed monomer fusion (pET32a); chain copies: 2; label: CyDye5-dUTP incorporated in the synthesized complementary strand; 3' TTTTT single-stranded linker to array surface; dsDNA, one strand shown. The procedure, abridged:
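The binding signal is fluorescence intensity per array feature (arbitrary units). Readings came from an Axon 4000B scanner after a washed, 2% BSA-blocked, double-stranded custom Agilent array had been incubated for 1 h at 25 °C with 200 nM protein and 50 µM zinc acetate. The protein was a Ni–NTA-purified transcription factor fused N-terminally to polyhistidine and DsRed, expressed in E. coli BL21-CodonPlus.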
In the case of “GCCTCACAACCCGCATGGACACTGACATCGGCATCATCATCGGAGTCACCTAGTGCAG”, the binding signal is 4260 fluorescence intensity (a.u.).

Regarding “GACAAAGTCACACTGTCACACGTATTACCGGTTACAAACTCGGAGTCACCTAGTGCAG”, the binding signal is 3940 fluorescence intensity (a.u.). For “GGCAACCGCCCTTAAGGTGTGAGACAGCACGACAACGCCCCGGAGTCACCTAGTGCAG”, the binding signal was 3690 fluorescence intensity (a.u.). The figure for “GTATTGGAGCTCTACAGTTCGGTCTACTCCTCTCTGTTGCCGGAGTCACCTAGTGCAG” is 27500 fluorescence intensity (a.u.); for “ATTGCCACGTAGGCGCCACGTGGCGCCACATCAGCAAAACCGGAGTCACCTAGTGCAG” it is 40700 fluorescence intensity (a.u.).

As for “AGCACCACGGTCAATGCCACGTATGTGCCACGTCATCCAACGGAGTCACCTAGTGCAG”, the binding signal was 46600 fluorescence intensity (a.u.).

Regarding “CAACACCGCCACGTAGGCGCCACATCAGCAAAACCATCCTCGGAGTCACCTAGTGCAG”, the binding signal was 23200 fluorescence intensity (a.u.). For the sequence “GTAGGCGCCACGTGGCGCCACGTCAGCAAAACCGCCTCCTCGGAGTCACCTAGTGCAG”, the binding signal is 24000 fluorescence intensity (a.u.).

Consider “AACCACGTATGCGCCACGTCATCCAAAACCGCCTTCAAAACGGAGTCACCTAGTGCAG”, for which the binding signal was 14400 fluorescence intensity (a.u.). The figure for “ACGTCTCCTCCTCCTCCACGTCAAACCACAATCCAACCAACGGAGTCACCTAGTGCAG” is 5400 fluorescence intensity (a.u.); for “GTCGTGCTAGCTCGATCCATTTCCTACGTGTGCACCAAACCGGAGTCACCTAGTGCAG” it is 5810 fluorescence intensity (a.u.); for “GAAAGGGATGGCTCACTTGAAACGTACTGCTCCCTGCCCCCGGAGTCACCTAGTGCAG” it is 3160 fluorescence intensity (a.u.). The value for “CCAAGGTAAGATGAAGCAGCAGCATTTGCATTAAACTATCCGGAGTCACCTAGTGCAG” was 60100 fluorescence intensity (a.u.); that for “GATTAAAACCAAAACTCATGATGGAAGTGGATGCATTTGCCGGAGTCACCTAGTGCAG” was 25500 fluorescence intensity (a.u.); that for “AGCCAAAGCATTTGCCATCCGATGAGGGCGTACTATTAAACGGAGTCACCTAGTGCAG” was 28000 fluorescence intensity (a.u.). The figure for “TTGATAATTACTCTTACGTCCCTCACCCTATGCTCCTGTGCGGAGTCACCTAGTGCAG” is 3440 fluorescence intensity (a.u.). As to “AATACTTTATGCAGGTGTTCAAATGTTCGATGTGACAGGGCGGAGTCACCTAGTGCAG”, the binding signal is 3150 fluorescence intensity (a.u.). “TATTTTATATTAGTGTTCAAACGTTCGATGTGACATGTGTCGGAGTCACCTAGTGCAG”: the binding signal is 3930 fluorescence intensity (a.u.). As to “TACTTTATATAGATGTTCAAACATTCGATATGACATGCTGCGGAGTCACCTAGTGCAG”, the binding signal was 45300 fluorescence intensity (a.u.).

Take “ATTGCAACCGGAGAGCCTGACCAAAGAAATTCAGATCCTTCGGAGTCACCTAGTGCAG”: the binding signal is 3200 fluorescence intensity (a.u.). The value for “TTAATTGAAATGCCACCTAAGCACCACGTCAGCACACAGACGGAGTCACCTAGTGCAG” was 18700 fluorescence intensity (a.u.); that for “GTTAAATTGCCACGTAAGCACCACGTCATACCACGTCAGACGGAGTCACCTAGTGCAG” was 51500 fluorescence intensity (a.u.).

As for “TCAAATTGTCACATAAGCGTCATGTCAATGCCACGTCAGACGGAGTCACCTAGTGCAG”, the binding signal was 27200 fluorescence intensity (a.u.). The value for “CGGATCGAATTGCCACGTAAGCGGCACGTCAGTGCCATGTCGGAGTCACCTAGTGCAG” was 20000 fluorescence intensity (a.u.); that for “ATGCATCTAAGCATATTAGCTATATACCACATCATTTTCACGGAGTCACCTAGTGCAG” was 4780 fluorescence intensity (a.u.). As for “TTTTCATTTTAGTGCCACGTAAGCACCACATCGATGCCACCGGAGTCACCTAGTGCAG”, the binding signal was 41200 fluorescence intensity (a.u.). Take “TTATTTTAGTGCCACGTAAGCGACACGTCGATGCCACATGCGGAGTCACCTAGTGCAG”: the binding signal was 23000 fluorescence intensity (a.u.). The figure for “GAAGTGCCACGTAAGCACCACATCAATGCCACGTCAGATGCGGAGTCACCTAGTGCAG” is 38800 fluorescence intensity (a.u.); for “GAATTGCCACGTAAGCACCACGTCAGTGCCATGTCAGATGCGGAGTCACCTAGTGCAG” it is 52400 fluorescence intensity (a.u.); for “CCCGCGCCGCGGCGGATCGATGGAGCTGTTCGAGCGCGCGCGGAGTCACCTAGTGCAG” it is 3160 fluorescence intensity (a.u.).

In the case of “ATAGTGGTTTTGGCTGACGTGGCGCCTACGTGGCTAATTTCGGAGTCACCTAGTGCAG”, the binding signal is 19600 fluorescence intensity (a.u.).

For the sequence “CCGCTCCGCCTACTCTGGCCACGCGCTGACGCCGCGTCCCCGGAGTCACCTAGTGCAG”, the binding signal was 7060 fluorescence intensity (a.u.).

Take “ACCGGGTCGCGCGCGTCGTTGAAACGTCACACCTAGCTAACGGAGTCACCTAGTGCAG”: the binding signal is 4280 fluorescence intensity (a.u.). The value for “TACGGAACCTGTAATTTGTTTTGTTATTAGTCTACATTTACGGAGTCACCTAGTGCAG” was 45800 fluorescence intensity (a.u.). The value for “GGGTGATTGAATCCTTGTCATCTAGTGTAAGGCATCTTTCCGGAGTCACCTAGTGCAG” was 4510 fluorescence intensity (a.u.); that for “CCTTAGGCTACGTTGGCTTTTGCATTTTGGCGTGGATTTTCGGAGTCACCTAGTGCAG” was 14400 fluorescence intensity (a.u.); that for “ATTCACTGGAGGTGGTGCATCAGCATCACCAAAGCTAGCACGGAGTCACCTAGTGCAG” was 3970 fluorescence intensity (a.u.). The figure for “CTTGGCCGTGGCCGCTGACATGGCATCACCTCATCCGCAACGGAGTCACCTAGTGCAG” is 4320 fluorescence intensity (a.u.); for “AAAGCCGCACACGTGTTTCCCGCGACCGCGCCACGTCACCCGGAGTCACCTAGTGCAG” it is 46700 fluorescence intensity (a.u.); for “CCGCCGCAGCCGCAGCCGGCCAAGCTGGGCGTCGGCGACACGGAGTCACCTAGTGCAG” it is 39700 fluorescence intensity (a.u.). Consider “CTCGATACAGAGTGAGCGGGGTATGGCAATGACGAGCTATCGGAGTCACCTAGTGCAG”, for which the binding signal is 3160 fluorescence intensity (a.u.). As to “AATCAATCCATTAATATTTAACATGATCAGGCATTAGTCGCGGAGTCACCTAGTGCAG”, the binding signal was 3580 fluorescence intensity (a.u.).
